Test results as given in PubChem BioAssay (NCI).
The panel holds about 79,000 compounds, 15% with a hit somewhere; the sample as a whole holds those more often. The source made the active and inactive calls. Rule as the data show it: active = growth inhibition above about 70%; inactive = the rest.

Tests used:
[1] = NCI Yeast Anticancer Drug Screen. Data for the wt1 strain (AID 149);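 also: 0% = growth of vehicle-treated wt1 cultures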; conditions: S. cerevisiae wt1 strain (SPY 50644) growth inhibition, hits give high values
Method in brief: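 The wt1 strain was treated with compounds, and growth was compared with vehicle-treated cultures to give inhibition.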

[2] = NCI Yeast Anticancer Drug Screen. Data for the rad50EPP+ strain (AID 151);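 also: 0% = growth of vehicle-treated control cultures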; conditions: S. cerevisiae rad50 mutant strain, hits give high values
Method in brief: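 One strain with a rad50 alteration (rad50EPP+) was compound-treated, its growth then compared to that of vehicle controls.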

[3] = NCI Yeast Anticancer Drug Screen. Data for the mgt1 strain (AID 153); conditions: S. cerevisiae mgt1 mutant growth inhibition, hits give high values
Method in brief: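 After exposure of the mgt1 yeast mutant to compound, growth was measured and reported as inhibition compared with vehicle controls.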

[4] = NCI Yeast Anticancer Drug Screen. Data for the rad50 strain (AID 155);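 also: 0% = growth of vehicle-only cultures of the same strain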; conditions: S. cerevisiae rad50 strain growth inhibition, hits give high values
Method in brief: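 Cells are treated with compound, grown, and their growth is then scored against vehicle-only cultures of the same repair-deficient yeast strain.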

[5] = NCI Yeast Anticancer Drug Screen. Data for the mec2-1 strain (AID 157); conditions: S. cerevisiae mec2-1 strain, hits give high values
Method in brief: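 Test agents were screened against the mec2-1 yeast strain, with defined DNA repair or cell cycle alteration. Growth was scored as inhibition against vehicle-only controls.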

[6] = NCI Yeast Anticancer Drug Screen. Data for the rad14 strain (AID 159);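 also: 0% = growth of vehicle-treated control cultures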; conditions: S. cerevisiae rad14 strain growth inhibition, hits give high values
Method in brief: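 Readout: yeast growth inhibition, referenced to vehicle-only cultures. Strain bears a defined alteration in DNA damage repair.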

[7] = NCI Yeast Anticancer Drug Screen. Data for the sgs1 mgt1 strain (AID 161);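 also: 0% = growth of cultures given vehicle only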; conditions: S. cerevisiae sgs1 mgt1 strain, hits give high values
Method in brief: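 Mutant yeast exposed to compound; growth scored against vehicle-only wells.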

[8] = NCI Yeast Anticancer Drug Screen. Data for the CLN2oe strain (AID 163);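 also: 0% = growth of vehicle-only control cultures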; conditions: S. cerevisiae CLN2oe strain, hits give high values
Method in brief: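 Here, growth inhibition in a cell-cycle-altered yeast strain after compound exposure was quantified against vehicle control growth.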

[9] = NCI Yeast Anticancer Drug Screen. Data for the cln2 rad14 strain (AID 165);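 also: 0% = growth equal to vehicle treated cultures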; conditions: S. cerevisiae cln2 rad14 strain, hits give high values
Method in brief: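 Growth of compound-exposed yeast (cln2 rad14 genotype) measured and expressed as inhibition relative to vehicle.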

[10] = NCI Yeast Anticancer Drug Screen. Data for the bub3 strain (AID 167); conditions: S. cerevisiae bub3 mutant strain, hits give high values
Method in brief: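 Part of a panel of yeast mutants defective in DNA damage repair or cell cycle regulation. Each strain is grown with compound, and inhibition is calculated relative to solvent-treated cultures.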

[11] = NCI Yeast Anticancer Drug Screen. Data for the wt2 strain (AID 169);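 also: 0% = growth of vehicle-treated yeast cultures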; conditions: S. cerevisiae wt2 strain growth inhibition, hits give high values
Method in brief: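 Genetically defined yeast strains from a DNA-repair/cell-cycle panel were used. Compound-exposed yeast growth was measured, and the inhibition was calculated relative to vehicle treatment.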

[12] = NCI Yeast Anticancer Drug Screen. Data for the mlh1 strain (AID 171);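 also: 0% = growth of vehicle-treated control cultures of the same strain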; conditions: S. cerevisiae mlh1 strain growth inhibition, hits give high values
Method in brief: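 Here the genetically defined yeast mutant is grown with each compound, and the extent to which its growth falls below that of vehicle-exposed cells is reported.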

[13] = NCI Yeast Anticancer Drug Screen. Data for the sgs1 strain (AID 173);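 also: 0% = growth of vehicle-only control cultures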; conditions: S. cerevisiae sgs1 mutant, hits give high values
Method in brief: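 Relative growth inhibition, referenced to vehicle, was determined in a yeast strain with a defined alteration affecting DNA damage repair or cell cycle control after compound exposure.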

[14] = NCI Yeast Anticancer Drug Screen. Data for the mlh1 rad18 strain (AID 175); conditions: S. cerevisiae mlh1 rad18 strain growth inhibition, hits give high values
Method in brief: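 In this whole-cell yeast screen, a strain with altered DNA damage repair is challenged with compound, and its growth is measured against matched vehicle-treated controls.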

[15] = NCI Yeast Anticancer Drug Screen. Data for the rad18 strain (AID 177); conditions: S. cerevisiae rad18 mutant growth inhibition, hits give high values
Method in brief: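 Screen uses a yeast strain with a defined lesion in DNA damage repair; compound effect is read as loss of growth compared to untreated vehicle cultures.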

[16] = at 5.0 µM (retest, dose inferred, filed as 0.5)
[17] = at 50.0 µM (retest, dose inferred, filed as 5.0)

Measured: growth inhibition

CCCC#CCOC(=O)c1cc([N+](=O)[O-])cc([N+](=O)[O-])c1
active: [1]; at 11.0 µM 99% | [1]; at 33.0 µM 99% | [1]; at 100.0 µM 99% | [2]; at 3.7 µM 92% | [2]; at 11.0 µM 99% | [2]; at 33.0 µM 99% | [2]; at 100.0 µM 99% | [3]; at 3.7 µM 86% | [3]; at 11.0 µM 99% | [3]; at 33.0 µM 99% | [3]; at 100.0 µM 99% | [4]; [16] 88% | [4]; at 11.0 µM 98% | [4]; at 33.0 µM 98% | [4]; [17] 99% | [4]; at 50.0 µM 99.5% | [4]; at 100.0 µM 99% | [5]; [16] 99% | [5]; at 11.0 µM 99% | [5]; at 33.0 µM 99% | [5]; [17] 100% | [5]; at 50.0 µM 99.7% | [5]; at 100.0 µM 99% | [6]; at 11.0 µM 98% | [6]; at 33.0 µM 99% | [6]; at 100.0 µM 99% | [7]; [16] 97% | [7]; [17] 100% | [7]; at 50.0 µM 99.7% | [8]; at 11.0 µM 99% | [8]; at 33.0 µM 99% | [8]; at 100.0 µM 99% | [9]; [17] 99% | [9]; at 50.0 µM 99.5% | [10]; [16] 86% | [10]; at 11.0 µM 98% | [10]; at 33.0 µM 98% | [10]; [17] 99% | [10]; at 50.0 µM 99.8% | [10]; at 100.0 µM 99% | [11]; at 3.7 µM 95% | [11]; at 11.0 µM 97% | [11]; at 33.0 µM 99% | [11]; at 100.0 µM 99% | [12]; at 11.0 µM 99% | [12]; at 33.0 µM 99% | [12]; at 100.0 µM 99% | [13]; at 3.7 µM 97% | [13]; at 11.0 µM 99% | [13]; at 33.0 µM 99% | [13]; at 100.0 µM 99% | [14]; [16] 97% | [14]; [17] 100% | [14]; at 50.0 µM 99.5% | [15]; at 3.7 µM 81% | [15]; at 11.0 µM 99% | [15]; at 33.0 µM 99% | [15]; at 100.0 µM 99%
inactive: [1]; at 1.2 µM -4% | [1]; at 3.7 µM 22% | [2]; at 1.2 µM 22% | [3]; at 1.2 µM -5% | [4]; at 1.2 µM 2% | [4]; at 3.7 µM 67% | [5]; at 1.2 µM -2% | [5]; at 3.7 µM 33% | [6]; at 1.2 µM 0% | [6]; at 3.7 µM 28% | [8]; at 1.2 µM -2% | [8]; at 3.7 µM 11% | [9]; [16] 23% | [10]; at 1.2 µM -9% | [10]; at 3.7 µM 4% | [11]; at 1.2 µM -5% | [12]; at 1.2 µM 1% | [12]; at 3.7 µM 30% | [13]; at 1.2 µM 4% | [15]; at 1.2 µM 4%

[N-]=[N+]=NC1CC(n2ccc(=O)[nH]c2=O)OC1COC(c1ccccc1)(c1ccccc1)c1ccccc1 (stereo unspecified)
inactive: [1]; at 1.2 µM 1% | [1]; at 3.7 µM 4% | [1]; at 11.0 µM 11% | [2]; at 1.2 µM 1% | [2]; at 3.7 µM 0% | [2]; at 11.0 µM 0% | [2]; at 33.0 µM -2% | [2]; at 100.0 µM -7% | [3]; at 1.2 µM 0% | [3]; at 3.7 µM 3% | [3]; at 11.0 µM 16% | [4]; at 1.2 µM 1% | [4]; at 3.7 µM 3% | [4]; at 11.0 µM 48% | [4]; at 50.0 µM 41.8% | [5]; at 1.2 µM -3% | [5]; at 3.7 µM -1% | [5]; [16] 18% | [5]; at 11.0 µM 27% | [6]; at 1.2 µM 2% | [6]; at 3.7 µM 5% | [6]; at 11.0 µM 18% | [7]; [16] 15% | [7]; at 50.0 µM 50.5% | [8]; at 1.2 µM -4% | [8]; at 3.7 µM -4% | [8]; at 11.0 µM 26% | [9]; [16] 33% | [10]; at 1.2 µM 0% | [10]; at 3.7 µM -2% | [10]; [16] 8% | [10]; at 11.0 µM 15% | [11]; at 1.2 µM 0% | [11]; at 3.7 µM -1% | [11]; at 11.0 µM 23% | [12]; at 1.2 µM 0% | [12]; at 3.7 µM 2% | [12]; at 11.0 µM 25% | [13]; at 1.2 µM 0% | [13]; at 3.7 µM 2% | [13]; at 11.0 µM 17% | [14]; at 50.0 µM 50.6% | [15]; at 1.2 µM 3% | [15]; at 3.7 µM 13% | [15]; at 11.0 µM 52%
active: [1]; at 33.0 µM 89% | [1]; at 100.0 µM 91% | [3]; at 33.0 µM 76% | [3]; at 100.0 µM 80% | [4]; [16] 76% | [4]; at 33.0 µM 93% | [4]; [17] 82% | [4]; at 100.0 µM 83% | [5]; at 33.0 µM 86% | [5]; [17] 79% | [5]; at 50.0 µM 89.7% | [5]; at 100.0 µM 85% | [6]; at 33.0 µM 77% | [6]; at 100.0 µM 81% | [7]; [17] 80% | [8]; at 33.0 µM 89% | [8]; at 100.0 µM 80% | [9]; [17] 81% | [9]; at 50.0 µM 88.9% | [10]; at 33.0 µM 85% | [10]; [17] 76% | [10]; at 50.0 µM 89.8% | [10]; at 100.0 µM 83% | [11]; at 33.0 µM 81% | [11]; at 100.0 µM 80% | [12]; at 33.0 µM 71% | [12]; at 100.0 µM 77% | [13]; at 33.0 µM 84% | [13]; at 100.0 µM 86% | [14]; [16] 74% | [14]; [17] 86% | [15]; at 33.0 µM 94% | [15]; at 100.0 µM 87%
